Screening data (PubChem BioAssay)
Sampled rows, rich in hits. Any-hit rate of the full collection: about 3.2%.
RE007 growth inh: less growth of the S. pombe RE007 Vpr strain | S. pombe RE007 Vpr strain, BacTiter-Glo ATP luminescence, 24 h | 360,000 compounds, 0.21% hits | Potency, µM (highest dose often 92.2 µM), usual class: inhibitors; active = well fitted falling curve with a large enough effect; inconclusive = small, poorly fitted or top-dose-only effect; inactive = no such curve, though single readings can be large or run the other way; also: nearly all actives have a fitted effect of over 50% in size
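Fission yeast RE007 carrying one integrated HIV-1 vpr copy, seeded at OD 0.01 in PMG+AL medium with 23 nL pinned compound. Grown 24 h at 30 degrees; viability read by BacTiter-Glo luminescence after 5 min.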
AMA1-RON2 inh: disrupts binding of P. falciparum AMA1 to RON2; 360,000 compounds, 0.2% hits; AlphaScreen AMA1-biotinylated RON2 peptide binding; AID 720542; Potency, µM (doses to about 58.2 µM), usual class: inhibitors; also: nearly all actives have a fitted effect of over 45% in size
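AMA1 (3D7) with his tag at 25 nM final met compounds first, then biotinylated RON2 peptide at 25 nM; detection used donor plus acceptor beads, 10 µg/mL apiece, read by AlphaScreen after 30 min at room temperature.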
TbPYK inhibitor: inhibitors of Trypanosoma brucei pyruvate kinase; Q57TT1; TbPYK enzyme, Kinase-Glo Plus ATP luminescence, 45 min; Potency, µM (top dose mostly 76.8 µM), actives largely listed as inhibitors; 410,000 compounds, 0.12% hits; AID 624173; also: nearly all actives have a fitted effect of over 50% in size
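Enzyme and substrate buffer are dispensed first and compound is pin-transferred. ADP at 130 uM final then starts the reaction, which runs 45 min at room temperature. Detection reagent is added for 10 min before luminescence is imaged.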
LmPK inhibitor: inhibitors of Leishmania mexicana pyruvate kinase | Potency, µM (doses to about 57.5 µM), most hits filed as inhibitors | 290,000 compounds, 0.37% hits | purified LmPK, Kinase-Glo ATP luminescence, 1 h
Target sequence (Q27686 whole entry, looked up): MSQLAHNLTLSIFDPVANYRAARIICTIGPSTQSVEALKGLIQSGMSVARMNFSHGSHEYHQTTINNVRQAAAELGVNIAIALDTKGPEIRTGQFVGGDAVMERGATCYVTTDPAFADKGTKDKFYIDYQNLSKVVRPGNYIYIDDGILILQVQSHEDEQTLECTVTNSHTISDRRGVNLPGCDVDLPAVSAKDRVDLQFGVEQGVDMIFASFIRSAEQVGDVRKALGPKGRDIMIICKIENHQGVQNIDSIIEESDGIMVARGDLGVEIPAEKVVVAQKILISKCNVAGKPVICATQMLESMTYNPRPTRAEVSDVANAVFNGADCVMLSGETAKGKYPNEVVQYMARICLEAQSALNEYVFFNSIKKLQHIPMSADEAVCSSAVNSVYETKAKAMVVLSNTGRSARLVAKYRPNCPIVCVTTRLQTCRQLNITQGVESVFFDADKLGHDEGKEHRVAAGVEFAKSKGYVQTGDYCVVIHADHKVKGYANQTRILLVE
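Purified LmPK (0.1 nM) converted ADP (0.1 mM) to ATP with PEP (0.5 mM) in imidazole buffer pH 7.2 with KCl and MgCl2, 1 h at room temperature. ATP was read by Kinase-Glo luminescence; data normalized to uninhibited and no-enzyme controls.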
Sm TGR inh: inhibitors of Schistosoma mansoni thioredoxin glutathione reductase | Q962Y6 | purified TGR, DTNB reduction, TNB absorbance 405 nm | Potency, µM (doses to about 114 µM), usual class: inhibitors | 360,000 compounds, 3% hits; also: nearly all actives have a fitted effect of over 60% in size
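Kinetic colorimetric format: TGR-catalysed, NADPH-driven DTNB reduction monitored via TNB absorbance. Enzyme dispensed at 20 nM; compound exposure 15 min at room temperature before reaction start.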
Numbers stand for hits; 0 = inactive; ? = inconclusive; - = not tested or not shown; [ ] = another dose, or the depositor's remark. Unless noted, calls follow the shape of the dose curve; as a rule, active = well fitted curve in the direction sought with a large enough effect; inconclusive = small, poorly fitted or top-dose-only effect, or another doubt; inactive = no such curve, though single readings can be large; an effect the other way counts as inactive or inconclusive.

SMILES	RE007 growth inh	AMA1-RON2 inh	TbPYK inhibitor	LmPK inhibitor	Sm TGR inh
O=C(NC1CCN(Cc2ccccc2)CC1)c1ccc(S(=O)(=O)NCc2ccco2)cc1	0	0	0	0	0
O=S1(=O)CC(O)C(NCc2ccco2)C1 (stereo not drawn)	0	0	0	0	0
c1ccc(-c2ccc3[nH]ccc3c2)cc1	0	0	0	-	0
Cn1c2ccccc2c2cc(C(=O)NNC(=O)CCl)sc21	0	0	0	0	40µM
O=S(=O)(c1cc(O)ccc1O)c1cccc2c(S(=O)(=O)c3cc(O)ccc3O)cccc12	0	8.9µM	?	-	11µM
CCOc1cc(/C=C2\COc3ccccc3C2=O)cc(Br)c1OCC(=O)N(C)C	0	0	0	0	11µM
O=C(CCS(=O)(=O)Cc1ccccc1)N1CCc2ccccc2C1	0	0	?	0	28µM
Cc1ccc(N)cc1O	0	0	0	-	6.3µM
O=C(CCSc1nc(-c2ccco2)cc(C(F)(F)F)n1)Nc1cccc(O)c1	-	-	0	-	0
Cc1ccc(C)c(NC(=O)C2CCCN(S(=O)(=O)c3cccc4nsnc34)C2)c1 (stereo not drawn)	-	-	0	-	0
CCOC(=O)c1c(OCC)[nH]c2c1cc(O)c1ccccc12	0	15µM	0	?	0[11.4 µM]
COC(=O)N1C2=C(c3ccccc3[C@@H]1CC(=O)Nc1ccc3ccc4cccc5ccc1c3c45)[C@@H]1C(=O)N(c3ccccc3)C(=O)[C@@H]1[C@H](C)C2	-	-	-	0[11.5 µM]	-
O=C1NC[C@@H]2CCCN2C1=O	-	0	-	-	-
O=C(O)/C=C/C(=O)Nc1ccccc1-c1ccccc1	0	0	0	0	10µM
CCOC(=O)C1CCN(C(=O)CCCn2c(=O)c3cccn3c3cccnc32)CC1	0	0	0	0	79µM
CC(NC(=O)CCl)c1ccccc1Br (stereo not drawn)	0	0	0	0	16µM
Cc1oc(-c2ccccc2F)nc1CS(=O)(=O)CC(=O)N1CCN(Cc2ccccc2)CC1	0	0	0	0	13µM
O=C1CC(c2cccc(Cl)c2Cl)c2cc3c(cc2N1)OCCO3 (stereo not drawn)	-	-	0	-	0
CCN(CC)CCOC(=O)CCc1cccc2ccccc12	0	0	0	0	0
Cc1ccc(S(=O)(=O)NCCC(=O)NCc2ccco2)cc1	0	0	0	0	0
CCCCc1nc2c(c3c1C[C@H](C)OC3)CN(C(=O)c1cc(I)ccc1F)CC2	-	-	-	0[11.5 µM]	-
O=C(CCc1ccc(S(=O)(=O)NCCc2ccccc2)cc1)NCc1ccco1	0	0	0	0	45µM
O=C(CCS(=O)NCc1ccccc1)NCc1ccccc1 (stereo not drawn)	-	-	-	0	32µM
O=C(O)C1Nc2c(O)cccc2C2C=CCC12 (stereo not drawn)	0	0	?	0	8.9µM
S=c1[nH]nc(-c2ccc3ccccc3n2)n1-c1ccc2c(c1)OCCO2	0	0	4.5µM	8.9µM	0
SMILES	RE007 growth inh	AMA1-RON2 inh	TbPYK inhibitor	LmPK inhibitor	Sm TGR inh
Cc1nc(NCc2ccco2)c2cn[nH]c2n1	0	0	0	-	-
COc1cc(NC(=O)CSc2nc3nc(C)c(Cc4ccccc4)c(C)n3n2)cc(OC)c1OC	-	-	0	-	0
C=CCn1c(SCC(=O)N2c3ccccc3Sc3ccccc32)nnc1-c1ccco1	0	0	0	0	?
CCOC(=O)c1c(Oc2ccc(C(=O)OC)cc2)nnc(-c2ccccc2)c1-c1ccccc1	-	-	0	-	0
CCOC(=O)C1CCN(C(=O)Cn2ncc3c4ccccc4n(Cc4ccc(F)cc4)c3c2=O)CC1	-	-	0	-	0
COc1ccc(CCNC(=O)Cc2c(C)c3cc4c(C(C)(C)C)coc4c(C)c3oc2=O)cc1OC	-	-	0	-	0
CCOC(=O)c1c(S(=O)(=O)N2CCCC(C(=O)Nc3cccc(C#N)c3)C2)c(C)n(C)c1C (stereo not drawn)	-	-	0	-	0
Cc1ccc(-n2nc3c(c2NC(=O)c2ccco2)CS(=O)C3)c(C)c1 (stereo not drawn)	0	0	0	-	40µM
Cc1nn(CCC(=O)N2CCN(c3ccccc3)CC2)c(C)c1S(=O)(=O)N1CCCC1	-	-	0	-	0
COc1ccc2[nH]c(C)c(C(=O)CN3CC(C)OC(C)C3)c2c1 (stereo not drawn)	0	0	0	0	0
Cc1ccc(C(CC(=O)N2CCOCC2)c2ccco2)cc1 (stereo not drawn)	0	0	0	0	28µM
CCCN1C(=O)c2ccc(C(=O)NCc3ccco3)cc2C1=O	0	0	0	0	31.6µM
COc1ccc(Cl)cc1NC(=O)c1cn(C2CCCC2)c(=O)c2c1c1ccccc1n2C	-	-	0	-	0
O=CN1CCCN(C(=O)CC2C(=O)NCCN2Cc2cccc(Oc3ccccc3)c2)CC1 (stereo not drawn)	0	0	0	0	13µM
CC1=C(C(=O)O)N2C(=O)C(NC(=O)c3c(F)cccc3F)C2SC1 (stereo not drawn)	0	0	0	-	0
COCCN1C(=O)c2ccc(C(=O)NCc3ccco3)cc2C1=O	0	0	0	0	0
c1ccc2c(c1)NCC1CCCN21 (stereo not drawn)	0	0	0	0	32µM
CC1=CC(=NOC(=O)c2cccc([N+](=O)[O-])c2)C=C(C)C1=O	0	0	0	0	2.8µM
CS(=O)(=O)c1nc(-c2ccc(F)cc2)cc(C(F)(F)F)n1	0	0	0	0	-
CC(=O)c1ccc(NC(=O)c2ccc([N+](=O)[O-])o2)cc1	0	0	0	0	28µM
CC(C)(C)C(=O)Nc1ccccc1C(=O)OCc1cc(=O)n2ccsc2n1	-	-	0	-	0
CC(NC(=O)c1ccc(Cl)c(Cl)c1)c1ccc(-c2ccccc2)cc1 (stereo not drawn)	-	0	0	0	0
CCOc1ccc(C2=Cc3cc(OC)c(OC)cc3C(=C(Cl)Cl)O2)cc1	-	-	-	0	35µM
CCOC(=O)CCS(=O)(=O)c1nc(-c2ccccc2)cc(C(F)(F)F)n1	0	0	0	0	28µM
COC(=O)c1ccc(Cl)cc1NC(=O)/C=C/c1ccc(C)o1	0	0	0	0	20µM
SMILES	RE007 growth inh	AMA1-RON2 inh	TbPYK inhibitor	LmPK inhibitor	Sm TGR inh
Cc1nn(C)c2c1c(-c1ccccc1)cc(=O)n2Cc1ccccc1Cl	-	-	0	-	0
CCOC(=O)c1c(C)[nH]c(N=Nc2ccccc2)c1C	0	13µM	0	0	0
Cc1ccc(NC(=O)Cn2c(CCC(=O)O)ccc2-c2cccs2)cc1	0	0	0	0	25µM
CCCC(=O)NCC(c1cccs1)S(=O)(=O)c1ccc(C)cc1 (stereo not drawn)	0	0	0	0	0
COc1ccc(OC)c(CNC(=O)c2ccc3c(c2)c(C)c(C)n3Cc2ccc(Cl)cc2)c1	-	-	0[15.4 µM]	-	0
CN(CC1CCOCC1)C(=O)CC1C(=O)NCCN1Cc1cccc(Oc2ccccc2)c1 (stereo not drawn)	0	0	0	0	40µM
COc1ccc2c(c1)c(C(=O)CN1CCC3(CC1)OCCO3)c(C)n2C	0	0	0	0	0
CCCCN1C(=O)/C(=C/C=C2\SCCN2C)SC1=S	0	10µM	0	0	0
O=C(Nc1ccccn1)c1ccc2c(c1)OCO2	0	0	0	14µM	0
Cc1cccn2c(=O)c(C(=O)N3CCN(c4ccc(Cl)cc4)CC3)cnc12	-	-	0	-	0
Nc1ccc2c(c1)Cc1ccccc1-2	0	?	0	0	0
